# This is a sample that favours compounds with a hit; in the whole collection about 6.8% have one here.
# MK inhibit: S. pneumoniae MK inhibitors, primary screen, biochemical, PK/LDH-coupled NADH absorbance; 65,000 tested, 0.48% active; AID 555, 2006; mevalonate kinase [Streptococcus pneumoniae D39]; inhibition, % at 10 µM; purified MK, PK/LDH-coupled NADH absorbance 340 nm;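 active = ranked among the strongest by inhibition in the single 10 µM screen, a fixed top-ranked set picked for dose follow-up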
# A340 absorber: compound light absorbance at 340 nm, profiling panel, artefact control, biochemical, MLSMR library, data from PS, PMK, MK assays | 65,000 tested, under 10 active | AID 708, 2007 | fold change at 10 µM | compound absorbance at 340 nm, fold over control;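 active = at 10 µM dose, initial 340 nm absorbance at least 2 fold that of control wells; inactive = change under 2 fold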;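 note: initial absorbance extrapolated from kinetic A340 decline of NADH oxidation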
# Spn PMK inh: S. pneumoniae PMK inhibitors, primary screen, biochemical, mevalonate pathway, pilot trial included; inhibition, % at 10 µM; 65,000 tested, 0.49% active; purified PMK, PK/LDH-coupled NADH absorbance 340 nm; AID 539, 2006;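 active = top-ranked compounds by inhibition in the single 10 µM screen, taking a fixed number of the strongest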;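 note: 0% = full reaction with DMSO carrier and 100% = background rate without enzyme reaction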
# DPM-DC inhibit: S. pneumoniae DPM-DC inhibitors, primary screen, biochemical, PK/LDH-coupled NADH fluorescence; calls only at 10 µM; purified DPM-DC; 65,000 tested, 0.49% active;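 active = the 320 compounds with the highest percent inhibition in the single-dose primary screen, excluding strongly autofluorescent ones, cut at about 32% in these data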;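 note: kinetic rate of NADH fluorescence loss reporting ADP formed by the decarboxylase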
# NADH coupling: inhibitors of PK/LDH coupling enzymes, profiling panel, artefact control, biochemical, MLSMR library; coupled PK/LDH NADH assays, four targets; IC50, µM (doses to about 10 µM), inactives show at the top dose inhibition; 65,000 tested, 0.02% active; AID 774, 2007;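 active = single-dose screening hits from any of four coupled enzyme assays that gave an IC50 when retested across doses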;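 note: the DPM-DC format reads NADH fluorescence rather than 340 nm absorbance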
# Autofluor 339: intrinsic fluorescence of library compounds, ex339/em460 – biochemical, MLSMR library, data from DPM-DC assay, artefact control, profiling panel; fluorescence fold increase at 10 µM; 65,000 tested, 5.5% active; compound autofluorescence, ex339/em460 nm, NADH buffer; active compounds read high; 1 = no-compound wells, NADH background; AID 709, 2007;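 active = at 10 µM, mean starting fluorescence two-fold or more over control wells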;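 note: signal is the first read of a kinetic run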
# * = called active by the depositor; i = inactive; / = no result shown; + = active, no number; [ ] = another dose, or the depositor's remark.
SMILES,MK inhibit,A340 absorber,Spn PMK inh,DPM-DC inhibit,NADH coupling,Autofluor 339
N/C(=N\S(=O)(=O)c1ccc(Cl)s1)c1ccccc1,4.0,1.05,0.0,i,1.0%,1.14
CC(CCc1ccccc1)NC(=O)C1CCN(S(=O)(=O)c2cnc[nH]2)CC1 (stereo not given),1.0,0.99,16.0,i,3.0%,1.01
CC(C)OC(=O)CCC1(C(=O)O)CCC(=O)NC1 (stereo not given),11.0,0.99,25.0*,i,12.0%,1
O=c1c2ccccc2nnn1CSc1nnc(-c2ccc3c(c2)OCO3)o1,4.0,1.03,10.0,i,5.0%,1.06
N/C(CCN1CCOCC1)=N/O,52.0*,1.08,36.0,i,36.0%,1.07
COc1ccc(Cl)cc1Nc1nc(N2CCCC2)nc(N2CCCC2)n1,5.0,1.02,18.0,i,8.0%,1.14
COc1ccc(OC)c(-c2cc(C(=O)Nc3cc(C)n(Cc4ccc(Cl)cc4)n3)no2)c1,0.0,1.02,18.0,i,6.0%,3.8*
CCOC(=O)N1CCN(C(=O)c2cn(CCOC)c(=O)c3c2c2ccccc2n3C)CC1,7.0,1.06,9.0,/,8.0%,4.33*
O=C(c1ccco1)N1CCN(C(=O)c2cnn3c(C(F)(F)F)cc(-c4cccs4)nc23)CC1,7.0,1.1,5.0,/,6.0%,3.63*
COc1ccc2[nH]c(=O)c(CN(Cc3ccco3)C(=O)c3ccccc3)cc2c1,8.0,1.06,8.0,/,8.0%,3.74*
CS(=O)(=O)N(CC(=O)NCc1ccncc1)Cc1ccc(Cl)cc1,0.0,0.99,1.0,i,2.0%,1.02
Cc1ccc(OCc2nnc(NC(=O)Cc3cccs3)s2)cc1,11.0,1.02,0.0,i,4.0%,1.11
Nc1ccc[n+](Cc2ccccn2)c1,4.0,1.06,20.0,i,8.0%,2.09*
Cc1ccc2[nH]c(=O)c(CN(Cc3cccs3)Cc3nnnn3Cc3ccccc3)cc2c1,8.0,1,11.0,i,6.0%,1.18
Cn1nc(CC(=O)Nc2ccc3c(c2)CCC3)c2ccccc2c1=O,4.0,1,7.0,i,4.0%,1.09
CCOc1ccc2[nH]c(=O)c(C(c3nnnn3Cc3ccco3)N3CCCC(C)C3)cc2c1 (stereo not given),6.0,1.06,6.0,i,8.0%,2.17*
CCOc1ccc2[nH]c(=O)c(C(c3nnnn3C3CCCCC3)N3CCN(CC)CC3)cc2c1 (stereo not given),1.0,1.05,0.0,/,1.0%,3.74*
CCN(CC)c1nc2ccccc2n2cnnc12,3.0,1.11,18.0,+,18.0%,1.05
Cc1ccc2cccc(S(=O)(=O)Nc3ccc4c(c3)OCO4)c2n1,6.0,0.99,9.0,i,6.0%,1.1
CCc1ccc(N2CCCn3c2nc2c3c(=O)n(CCN3CCOCC3)c(=O)n2C)cc1,13.0,1.01,12.0,i,8.0%,1.11
COc1ccc(-c2cc3nc(C4CCN(C(=O)OC(C)(C)C)CC4)c(C(=O)O)cn3n2)cc1,1.0,1.07,22.0,i,15.0%,2.67*
COc1ccc(C2C3=C(CCCC3=O)Nc3nc4ccccc4n32)cc1OC (stereo not given),10.0,1.2,6.0,/,8.0%,3.05*
N#Cc1cc2c(nc1SCC(O)CS(=O)(=O)Cc1ccccc1)CCCC2 (stereo not given),12.0,1.02,9.0,i,7.0%,1.03
c1ccc2c(N3CCCCC3)nc(N3CCCCC3)nc2c1,0.0,1,12.0,i,7.0%,1.52
Cc1ccc(C)c(Cc2c(C)nc3c(C(=O)N4CCOCC4)cnn3c2C)c1,0.0,1.03,10.0,i,10.0%,3.75*
SMILES,MK inhibit,A340 absorber,Spn PMK inh,DPM-DC inhibit,NADH coupling,Autofluor 339
COc1ccc(-c2ccc(-c3noc(C(C)C)n3)c(OC)n2)cc1,7.0,1.05,0.0,/,4.0%,3.99*
COc1cc(-c2cc3nc(C)c(C)c(=O)n3[nH]2)cc(OC)c1OC,0.0,1.01,4.0,i,4.0%,2*
CCCC(C(=O)NC1CCCC1)N(CC1CCCO1)C(=O)c1snc(C(N)=O)c1N (stereo not given),18.0,1.04,11.0,i,14.0%,2.79*
CCCCn1c(SCC(=O)c2ccc(OC)cc2OC)nc2cc(S(N)(=O)=O)ccc21,4.0,1.05,10.0,i,14.0%,2.53*
Cc1ccc(O)c(C(=O)c2cc(C#N)c(=O)n(CC3CCCO3)c2)c1 (stereo not given),3.0,1,17.0,i,5.0%,1.02
CC1CCN(CCCn2c(=S)[nH]c3ccc(N4CCOCC4)cc3c2=O)CC1,0.0,1.05,14.0,i,13.0%,3.23*
CCC(C)NC(=O)c1ccccc1C(=O)NC(C)CC (stereo not given),5.0,1.08,0.0,i,2.0%,1.05
COC(=O)c1c(C#N)c(N)nc2c1CCC2,11.0,1,3.0,/,3.0%,2.97*
CCOc1ccc(CC(=O)N2CCN(c3ccc(N4CCOCC4)nn3)CC2)cc1OCC,2.0,1.04,6.0,/,4.0%,2.13*
OC1CC(c2ccco2)NC2(CCCCC2)C1 (stereo not given),35.0,0.99,5.0,i,13.0%,1.12
N=c1c(C(=O)NC2CCCC2)cc2c(=O)n3ccccc3nc2n1CCN1CCOCC1,10.0,1.08,0.0,/,5.0%,1.92
Cc1ccc(-n2ncc3c(N4CCC5(CC4)OCCO5)ncnc32)c(C)c1,1.0,1.03,1.0,i,10.0%,0.66
Cc1cccc(C)c1N1CCN(S(=O)(=O)c2ccc(F)cc2)CC1,5.0,1.08,10.0,i,5.0%,1.1
O=C(NCCc1ccccc1)c1cccnc1N1CCCCCC1,8.0,1.03,5.0,i,4.0%,1.13
COc1ccc(OC)c2[nH]c(=O)c(CCNC(=O)CC(C)C)cc12,0.0,1,11.0,i,3.0%,1.08
N#Cc1nc(-c2ccc(OCc3ccc(Cl)cc3)cc2)oc1N1CCOCC1,10.0,1.05,9.0,i,7.0%,1.85
Cn1c2ccccc2c2c(C(=O)NCCCN3CCCC3=O)cn(C3CCCCC3)c(=O)c21,18.0,1.02,21.0,/,6.0%,2.46*
Cc1c(C(=O)O)cnc2cc(-c3ccc(Cl)cc3)nn12,9.0,1.05,4.0,/,7.0%,2.06*
CCOC(=O)c1c(NC(=O)c2csc(C)c2)sc(C(C)=O)c1C,9.0,1.01,10.0,i,9.0%,1.09
COC(=O)c1[nH]c2cc(OC)ccc2c1N,1.0,1.09,14.0,/,8.0%,3.77*
CCCOc1ccc(-c2nnn(CC(=O)Nc3cccc(C(=O)OC)c3)n2)cc1,2.0,1,26.0*,i,3.0%,1
Cc1ccc(-c2[nH]nc3c2C(c2ccc(OC(=O)N4CCOCC4)cc2)C(C#N)=C(N)O3)cc1 (stereo not given),0.0,1,13.0,i,2.0%,1
